Data: PMC4336329 (PLoS ONE, 2015)
Hit rate of the full screen: of about 310,000 compounds, about 14,000 (4.5%) showed an effect of 50% or more. The effect is printed as a negative number. The entries come from a sample that favours strong results as a whole.

target: human ether-à-go-go-related gene (hERG) potassium channel (human, UniProt Q12809); experiment: primary screen, population patch clamp on CHO cells stably expressing hERG; higher = less effect of the substance
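Note: peak tail current of the secondary pulse compared with the same well before compound.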

human ether-à-go-go-related gene (hERG) potassium channel, sequence (Q12809 whole entry, looked up): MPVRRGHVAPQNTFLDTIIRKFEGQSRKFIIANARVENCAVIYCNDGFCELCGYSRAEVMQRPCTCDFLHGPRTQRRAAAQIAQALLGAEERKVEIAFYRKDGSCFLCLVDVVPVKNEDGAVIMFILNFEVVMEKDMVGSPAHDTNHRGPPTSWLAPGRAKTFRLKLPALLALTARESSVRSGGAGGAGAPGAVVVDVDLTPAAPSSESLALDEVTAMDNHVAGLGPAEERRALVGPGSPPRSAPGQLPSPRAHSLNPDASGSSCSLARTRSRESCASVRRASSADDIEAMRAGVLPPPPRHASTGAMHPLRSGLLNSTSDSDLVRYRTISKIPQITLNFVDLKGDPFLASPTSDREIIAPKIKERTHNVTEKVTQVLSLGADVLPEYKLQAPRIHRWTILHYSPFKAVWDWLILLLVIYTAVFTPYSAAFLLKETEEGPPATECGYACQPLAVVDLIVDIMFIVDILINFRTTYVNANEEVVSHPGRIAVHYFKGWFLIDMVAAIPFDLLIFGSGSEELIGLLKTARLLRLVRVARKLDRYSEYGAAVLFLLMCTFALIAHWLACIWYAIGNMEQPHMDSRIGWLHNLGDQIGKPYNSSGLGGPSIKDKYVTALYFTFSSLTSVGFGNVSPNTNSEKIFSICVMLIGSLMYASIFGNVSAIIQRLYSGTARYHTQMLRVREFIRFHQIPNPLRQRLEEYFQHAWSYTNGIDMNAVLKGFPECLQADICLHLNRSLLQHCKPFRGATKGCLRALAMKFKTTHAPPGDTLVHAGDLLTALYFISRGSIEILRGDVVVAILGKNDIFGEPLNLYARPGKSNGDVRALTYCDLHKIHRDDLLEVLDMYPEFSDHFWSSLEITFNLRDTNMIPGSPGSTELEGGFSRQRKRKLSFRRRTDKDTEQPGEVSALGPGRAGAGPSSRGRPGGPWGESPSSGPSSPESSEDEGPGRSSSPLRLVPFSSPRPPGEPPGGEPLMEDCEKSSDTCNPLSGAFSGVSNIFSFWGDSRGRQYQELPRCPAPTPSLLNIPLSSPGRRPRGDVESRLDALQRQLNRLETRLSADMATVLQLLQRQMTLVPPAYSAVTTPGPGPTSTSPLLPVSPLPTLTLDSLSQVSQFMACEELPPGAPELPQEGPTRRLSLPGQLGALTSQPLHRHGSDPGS

| SMILES | hERG current change (%, negative = inhibition) at 10uM [%] |
| --- | --- |
| CCCOc1ccc(C(C)(O)CN2CCOCC2)cc1 (centres unmarked) | 15.6 |
| CCc1ccc(-c2csc3ncn(Cc4ccc(C(=O)O)cc4)c(=O)c23)cc1 | 4.9 |
| COc1ccc(C2c3ccc(O)cc3Oc3ncn(CCCO)c(=N)c32)cc1 (centres unmarked) | -22.8 |
| Cc1ccc(S(=O)(=O)N(C)c2ccc(C(=O)NCC3CCCO3)cc2)cc1 (centres unmarked) | -16.7 |
| O=C(NCc1ccc(C(F)(F)F)cc1)C1CC(c2ccccc2[N+](=O)[O-])=NO1 (centres unmarked) | -46.1 |
| COc1ccc(-c2ccc3nnc(SCC(=O)NCC4CCCO4)n3n2)cc1 (centres unmarked) | -9.98 |
| COc1ccc(N2CCN(C(=O)CCCC3=NS(=O)(=O)c4ccccc4N3)CC2)cc1 | -7.68 |
| N#CC1=C(N)Oc2cc(O)ccc2C1c1cccnc1 (centres unmarked) | 27.4 |
| COc1cccc(CN2CCN(Cc3cccc(Br)c3)CC2)c1OC.O=C(O)C(=O)O | -21.2 |
| Cc1c(C(=O)NCc2ccccc2CN2CCCC2)oc2ccc(F)cc12 | -74 |
| Cc1nnc(SCC(=O)Nc2ccc(-c3nc4ccccc4s3)cc2)s1 | 23.4 |
| CCN(CC)CCCn1c2c(c(SCC(=O)Nc3cc(OC)cc(OC)c3)nc1=O)CCC2 | -64.4 |
| Cc1cc(C)c(C(=O)OCC(=O)NC(=O)c2ccccc2)c(C)c1 | 11.9 |
| CC(C)(C)C(=O)C[n+]1cccc(C(N)=O)c1.[Br-] | 21 |
| COC(=O)c1ccc(NC(=O)CN2CCN(CC#N)CC2)cc1.O=C(O)C(=O)O | 3.24 |
| CCC(C)NCC(O)(c1ccc(Cl)cc1)c1ccc(Cl)cc1 (centres unmarked) | -37.7 |
| CCN(c1ccccc1)S(=O)(=O)c1ccc(C(=O)N(CCCN(C)C)c2nc3cc4c(cc3s2)OCO4)cc1.Cl | -57.4 |
| CCOc1ccc(-c2c(C(=O)N/N=C/c3sccc3C)nnn2-c2nonc2N)cc1 | 19.7 |
| CC(=O)N(C)c1ccc(NC(=O)c2cnn(C)c2)cc1 | 3.39 |
| O=C(COc1ccc(Cl)cc1)N1CCN(C/C=C/c2ccccc2)CC1 | -70.7 |
| COc1ccc(-n2nc3c(c2NC(=O)COc2cccc(OC)c2)CS(=O)(=O)C3)cc1 | -29.5 |
| O=C(Nc1ccc(NC(=O)c2ccc3c(c2)OCO3)cc1)c1cccc(Cl)c1 | 24.9 |

| SMILES | hERG current change (%, negative = inhibition) at 10uM [%] |
| --- | --- |
| O=C(NCCN1CCN(C(=O)c2ccc(F)cc2)CC1)c1ccc(F)cc1 | -70.1 |
| Cc1ccc(CNC(=O)C2CC3Cn4c(nc5cc(C)c(C)cc54)C3N2C)o1 (centres unmarked) | -36.9 |
| COc1ccc(Nc2cc(C(=O)NCc3ccccn3)c3ccccc3n2)c(OC)c1 | 8.79 |
| Cc1ccc(NC(=O)COC(=O)CNC(=O)c2cccc([N+](=O)[O-])c2)cc1S(=O)(=O)N1CCCCCC1 | -49.1 |
| O=C(Nc1ccccc1C(=O)Nc1ccncc1)c1ccc([N+](=O)[O-])cc1 | -4.77 |
| Cn1c(CO)cnc1SCc1ccc(Cl)cc1 | 0.94 |
| CN(C)c1nc2c(c(=O)[nH]c(=O)n2C)n1CCCc1ccccc1 | -19.1 |
| Cc1cccc(OCC(O)CN2CC3(C)CC2CC(C)(C)C3)c1 (centres unmarked) | -67.6 |
| O=C(Nc1ccccc1Oc1ccccc1)C1CC1 | 12.2 |
| CCOc1ccc(NC(=S)Nc2ccc(OCc3ccccc3)cc2)cc1 | 4.64 |
| CCN(C(=O)CN1CCN(c2cccc(C(F)(F)F)c2)CC1)c1c(N)n(Cc2ccccc2)c(=O)[nH]c1=O | -20.3 |
| O=C(C1CCN(C2CCN(C/C=C/c3ccccc3)CC2)CC1)N1CCOCC1 | -53.4 |
| O=C(CSc1ccc2nnc(-c3ccccn3)n2n1)Nc1nccs1 | -27.6 |
| O=C(Nc1cccnc1)c1cc([N+](=O)[O-])ccc1Cl | -0.51 |
| Cc1c(S(=O)(=O)c2ccccn2)c(N)n(Cc2ccccc2)c1C | 0.158 |
| O=C(CCCn1c(SCc2cc(=O)n3ccccc3n2)nc2ccccc2c1=O)NCC1CCCO1 (centres unmarked) | -1.72 |
| CC1=CC(C)(C)Nc2ccc(Cc3ccc4c(c3)C(C)=CC(C)(C)N4)cc21 | 13.9 |
| Cc1ccc(NC(=O)CCc2nnc(SCC(=O)Nc3ccccc3C)n2C)cc1Cl | 14.5 |
| C=CCOCCN(CC)CC | -21.3 |
| CC(C)c1cc(C(=O)O)n[nH]1 | 20.3 |
| Cc1[nH]c2ccccc2c(=O)c1CN1CCCCCC1 | -7.41 |
| CCOc1ccc2nc(NC(=O)Cn3cnc4c3c(=O)n(C)c(=O)n4C)sc2c1 | -41.9 |

| SMILES | hERG current change (%, negative = inhibition) at 10uM [%] |
| --- | --- |
| CCN(Cc1ccccc1)C(=O)C1CCN(Cc2sccc2C)CC1.O=C(O)C(=O)O | -44.3 |
| COc1ccc(S(=O)(=O)NC(C)(C)C)cc1-c1nnc2c3ccccc3c(C)nn12 | -5.05 |
| COCC1CCCN(C(=O)c2ccc3oc(CCCc4ccccc4)nc3c2)C1 (centres unmarked) | -16.2 |
| CCOC(=O)N1CCN(Cc2nc(-c3ccc(Cl)cc3)no2)CC1 | -30.6 |
| CC(Oc1ccccc1Cl)C(=O)Nc1ccc(S(=O)(=O)Nc2nccs2)cc1 (centres unmarked) | -0.857 |
| CCOC(=O)C1(CCOc2ccccc2)CCN(Cc2ccccc2OC)CC1 | -71.4 |
| O=C(C1COc2ccccc2O1)N1CCN(Cc2ccccc2)CC1 (centres unmarked) | -7.63 |
| CCOC(=O)CN1C(=O)S/C(=C/c2ccc(C)o2)C1=O | -72.7 |
| COC(=O)C1CCN(C(=O)COC(=O)c2ccc(=O)n(Cc3ccccc3)n2)CC1 | -4.78 |
| F[B-](F)(F)F.OCCCCC[NH+]=c1cc(-c2ccccc2)oc2ccc(Cl)cc12 | -80.3 |
| O=C(NCCN1CCOCC1)c1cc2sccc2n1Cc1ccc(Cl)cc1 | -59.9 |
| COc1cc(CN2CCC(C(=O)N3CCN(c4ccccc4F)CC3)CC2)cc(OC)c1O.O=C(O)C(=O)O | -3.74 |
| C=CCOc1ccccc1/C=c1\sc2nc(-c3oc4ccccc4c3C)nn2c1=O | -8.15 |
| COc1cc2c(cc1OC)CN(CC(=O)Nc1ccccc1C(=O)NC1CC1)CC2 | -24.5 |
| COc1ccc(CN2CCC(c3nc4ccc(Cl)cc4[nH]3)CC2)cc1 | -76.3 |
| COC(=O)C1=C(C)N(Cc2ccccc2)C(=NCc2cc(OC)c(OC)c(OC)c2)N[C@H]1c1cccc(F)c1 | -23 |
| CCN1CCCC1CNC(=O)C(=O)Nc1ccccc1 (centres unmarked) | -9.35 |
| CCC(N=c1cc(-c2ccc(OC)cc2)oc2ccc(C)cc12)C(=O)O (centres unmarked) | -74.4 |
| CCOc1ccccc1C(=O)N(CN1CCCC1=O)c1cccc(Cl)c1 | -3.65 |
| COc1ccc(C(=O)NCCCc2nc3ccccc3n2Cc2ccccc2C)cc1OC | -55.4 |
| CN(Cc1ccc(OC(F)F)cc1)C(=O)c1ccccc1Sc1ccccc1C#N | -60.5 |
